From PubChem
Sampled rows, rich in hits. Any-hit rate of the full collection: about 3.4%.
Wnt bcat act: Wnt/beta-catenin pathway activators, primary screen, cell-based, plate reader, single point; Wnt/beta-catenin reporter cell assay, activator; activation, % at 9.35 µM; 1.2% of 300,000 active; AID 743398, 2014; in the data active = activation above about 30%, passing the limit was not always enough; inconclusive = no clear call, values can overlap the other calls
miR122 inh: miR-122 Renilla sensor signal increase in Huh7, primary screen, miR-122 inhibitor project, cell-based, single point, plate reader; Huh7 miR-122 Renilla luciferase sensor, 48 h; neutral wells = 0, positive control = 100; activation (reporter increase), % at 12.5 µM; 0.3% of 340,000 active; AID 602342, 2012;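 active = mean replicate activation score at least 90 and every replicate individually at or above 90; inconclusive = only one of the two criteria met; inactive = neither criterion met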;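 note: higher luciferase means less miR-122 activity so hits act as miR-122 inhibitors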
HIV Env fusion: inhibitors of HIV-1 Env-driven cell-cell fusion, primary screen, HeLa-JRFL effector, CEM21 target cells, luciferase. inhibition, % at 12.3 µM. 1.1% of 360,000 active;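 active = mean replicate inhibition score of at least 50 and every replicate individually at or above 50; inconclusive = only one of the two criteria met; inactive = mean below 50 and not all replicates reaching 50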
MITF act: activators of MITF-driven TRPM1 promoter reporter, primary screen, cell-based, SK-MEL-5, luciferase, single point | activation, % at 12.5 µM | AID 588334, 2011 | 0.75% of 300,000 active | SK-MEL-5 TRPM1-promoter luciferase, 24 h; % of positive control, neutral wells = 0;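 active = mean activation of at least 80% with every replicate also reaching 80%; inconclusive = mean reaches 80% but some replicate falls short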
esBAF inh: Bmi1 luciferase reporter increase in mESCs, primary screen, esBAF inhibitor project, mouse ES cells, Bmi1 luciferase knock-in, single point; 24 h; 100% = twice the neutral-well signal; reporter increase, % at 12.5 µM; 2% of 350,000 active; AID 602393, 2012; in the data active = activation above about 40%; inconclusive = no clear call, values can overlap the other calls;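 note: a rise in the Bmi1 reporter signal indicates esBAF inhibition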
A number is an active result; i = inactive; ? = inconclusive; nt = no result shown.

SMILES	Wnt bcat act	miR122 inh	HIV Env fusion	MITF act	esBAF inh
CC=Cc1ccc2n(c1=O)C[C@@H]1[C@@H](CO)[C@H](C(=O)NCc3ccccc3)N(S(C)(=O)=O)[C@H]21 (mixture of isomers)	nt	i	nt	nt	i
C[C@H]1CCCCO[C@H](CN(C)C(=O)c2ccccc2)[C@@H](C)CN([C@@H](C)CO)C(=O)c2cc(NS(=O)(=O)c3cccs3)ccc2O1	nt	i	i	nt	i
CCOc1ccc(C(=O)Nc2ccccc2N2CCOCC2)cc1	nt	i	nt	i	i
COc1ccccc1[C@@H]1C(c2ccc(F)cc2)=NN(c2ccccc2)[C@H]1C(=O)N1CCOC1=O	i	i	82	i	nt
O=C(C[C@@H]1C=C[C@H](NC(=O)Nc2ccc3c(c2)OCO3)[C@H](CO)O1)NCCCN1CCOCC1	nt	nt	i	nt	i
Cc1cc(C(=O)Nc2cccnc2)cs1	nt	i	i	i	i
CCCc1cc(C(=O)NCc2cccs2)no1	i	i	i	nt	54.3
C=CCc1ccc(OCC(O)CO)c(OC)c1 (stereo unspecified)	i	nt	i	i	nt
O=C(/C=C/c1ccccc1)NC(NC(=S)Nc1cccc(Cl)c1)C(Cl)(Cl)Cl (stereo unspecified)	nt	i	63	i	i
N#C/C(=C\c1ccc(N2CCOCC2)o1)c1ccccc1	i	i	nt	86.8	93.6
COc1ccc(NC(=O)C2CCC2)cc1S(=O)(=O)Nc1cc(C)ccc1Br	i	170	i	i	i
CC(C)NC(=O)Nc1ccc2c(c1)C(=O)N([C@@H](C)CO)C[C@@H](C)[C@@H](CN(C)C(=O)NC(C)C)OCCCC[C@H](C)O2	nt	i	i	nt	nt
Cc1noc(C)c1S(=O)(=O)Nc1ccc2c(c1)C(=O)N([C@H](C)CO)C[C@H](C)[C@H](CN(C)S(=O)(=O)c1c(C)noc1C)OCCCC[C@H](C)O2	nt	i	i	nt	i
CCCNC(=O)N(C)C[C@H]1Oc2cc(C#CC3CC3)ccc2S(=O)(=O)N([C@H](C)CO)C[C@H]1C	nt	i	i	nt	i
Cn1c(=NC(=O)COc2ccccc2)sc2cccc(F)c21	i	i	i	i	57
Cc1ccc(-c2cc(C(=O)NCc3cccs3)no2)cc1	nt	i	nt	i	?
Cc1noc(C)c1NC(=O)N(C)C[C@H]1Oc2ccc(NC(=O)NC(C)C)cc2CC(=O)N([C@H](C)CO)C[C@H]1C	nt	i	i	nt	i
CCOC(=O)c1ccc(NS(=O)(=O)N2CCCCCC2)cc1	i	i	nt	i	47
Cc1csc2c(=O)sc(NC(=O)c3ccco3)nc12	i	117.3	i	nt	nt
Cc1occc1C(=O)N/N=C/C(Br)=C\c1ccccc1	58.4	i	i	nt	nt
Cc1cc(C(=O)COC(=O)C2=COCCO2)c(C)n1-c1cccc(F)c1	i	nt	i	107	55
CC(C)c1ccc(Nc2ncc3c(n2)CCN(C(=O)Nc2ccc(F)c(Cl)c2)C3)cc1	i	i	i	nt	56.3
COc1ccc(-c2cc3ccc(OCC(C)=O)cc3oc2=O)cc1	34	nt	i	i	i
COCCOC(=O)N1C(=O)[C@@]2(c3ccccc31)[C@H](c1ccccc1OCCO)N1[C@H](c3ccccc3)[C@H](c3ccccc3)OC(=O)[C@H]1[C@@H]2C(N)=O	nt	nt	i	nt	nt
O=C(O)c1ccc(N/N=C/c2cccc(F)c2)cc1	nt	nt	nt	i	nt
SMILES	Wnt bcat act	miR122 inh	HIV Env fusion	MITF act	esBAF inh
CCSc1nnc(NC(=O)C2CCCN(C(=O)c3ccc(Cl)cc3)C2)s1 (stereo unspecified)	i	i	nt	nt	i
Cc1ccc(C(=O)NNC(=O)c2ccc3ccccc3c2)cc1	i	i	i	i	67
O=C(C[C@H]1CC[C@H](NC(=O)Nc2cc(F)ccc2F)[C@@H](CO)O1)NCc1ccccn1	nt	i	i	nt	i
CNc1cccc(-c2cccc(O)c2)n1	i	i	i	nt	53.5
Cc1cc(C(=O)Nc2cccc3c2O[C@@H](CN(C)C(=O)Nc2c(C)noc2C)[C@H](C)CN([C@@H](C)CO)C3=O)n(C)n1	nt	i	nt	nt	i
C[C@H](CO)N1C[C@H](C)[C@@H](CN(C)C(=O)Cc2cccnc2)Oc2ncc(-c3ccccc3)cc2C1=O	nt	i	i	nt	nt
Cc1ccccc1S(=O)(=O)N1CCCCN2[C@@H](CO)[C@@H](c3ccc(-c4cncnc4)cc3)[C@@H]2C1	nt	i	nt	nt	nt
COc1ccc(C2c3c(oc4ccccc4c3=O)C(=O)N2Cc2ccncc2)cc1OC (stereo unspecified)	nt	nt	i	nt	nt
C[C@H]1CN([C@@H](C)CO)C(=O)c2cccc(NC(=O)Nc3ccc4c(c3)OCO4)c2O[C@H]1CN(C)C(=O)Nc1ccc2c(c1)OCO2	nt	i	i	nt	i
CN(C)c1nc(N)nc(-c2nc3ccccc3s2)n1	31.4	nt	nt	i	nt
Cc1cccc(COCC(CC(C)C)N2CCN(C(=O)c3ccc(C(C)(C)C)cc3)CCC2=O)c1 (stereo unspecified)	i	i	59.8	i	i
CC(C)NC(=O)Nc1ccc2c(c1)C(=O)N([C@@H](C)CO)C[C@@H](C)[C@H](CN(C)S(=O)(=O)c1cn(C)cn1)O2	nt	i	i	nt	i
COc1cc(-c2nc3oc4ccccc4c(=O)c3c(=O)n2Cc2ccco2)cc(OC)c1OC	i	i	92.3	nt	i
Clc1cccc(-c2nc3ccc(Br)cn3c2Cc2ccsc2)c1	i	i	nt	nt	43
O=c1c2ccccc2oc2cc(-c3ccc(CN4CCOCC4)cc3)ccc12	?	i	i	?	77
COc1ccc2nc3sc(C(=O)NCCCN4CCc5ccccc5C4)cc3cc2c1	i	i	i	i	73
COc1ccc(C2=NOC(C)(c3sc(-c4ccc(Cl)cc4)nc3C)C2)cc1 (stereo unspecified)	i	nt	i	nt	nt
Cc1cc(O)c(-c2cc(C(=O)Nc3cccnc3)[nH]n2)cc1C	40.4	i	i	137.8	i
Cc1ccccc1S(=O)(=O)N1C[C@@H]2C(C(=O)C[C@@H]3C(=O)N(C)C(=O)[C@@H]32)[C@@H]1c1ccc(Cl)cc1 (stereo partly specified)	i	nt	61	nt	nt
COc1ccccc1NS(=O)(=O)c1cc(N/C(=N/S(=O)(=O)c2ccccc2)c2ccc(F)cc2)ccc1Cl	i	117	i	nt	i
C[C@H](CO)N1C[C@H](C)[C@H](CN(C)Cc2ccc(C(F)(F)F)cc2)OCCCC[C@H](C)Oc2ccc(NS(=O)(=O)c3ccc(F)cc3)cc2C1=O	nt	i	i	nt	i
COc1ccc(/C=N/n2c(N)nc3ccccc32)cc1OC	nt	i	nt	i	i
CCCCCN(C(=O)CCc1cn(CCCCC)c2ccccc12)c1ccc(Oc2cccnc2)cc1	i	nt	58	nt	nt
C=CCSc1n[nH]c(-c2ccccc2)n1	nt	i	nt	i	53
COCCCn1c(-c2ccc(S(=O)(=O)N3CCOCC3)cc2)csc1=Nc1ccccc1	i	nt	70.2	i	nt
